Hits are enriched below; roughly 9.3% of the tested compounds scored in any of these assays.
Vaccinia mCherry = inhibitors of vaccinia virus infection (mCherry reporter signal); Vaccinia virus mCherry reporter infection, fluorescence; Potency, µM (doses to about 36.5 µM), hits mostly inhibitors; actives 0.63% (n = 310,000); calls by dose curve; tested in A549 cells; also: nearly all actives have a fitted effect of over 35% in size
HCV inh = inhibitors of hepatitis C virus infection | Potency, µM (titrated, usually from 41.8 µM), most hits filed as inhibitors | Huh7.5.1 HCVcc-Cre infection, luciferase reporter, 44 h | actives 3.4% (n = 340,000) | AID 651820
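Cells (1,000/well) were plated 4 h before compound, then infected with HCVcc-Cre virus (~0.5 moi). After 44 h further culture, infection was read as luciferase luminescence following a 15 min substrate incubation at room temperature.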
FMDV inh = foot and mouth disease virus antiviral activity. FMDV antiviral cell-based qHTS. Potency, µM (series often up to 57.9 µM), hits mostly inhibitors. actives 1.2% (n = 410,000); calls by dose curve; tested in HEK293T cells; also: read-out not given here; nearly all actives have a fitted effect of over 45% in size
Sm TGR inh = S. mansoni TGR enzyme inhibition | purified TGR, DTNB reduction, TNB absorbance 405 nm | Potency, µM (doses to about 114 µM), most hits filed as inhibitors | actives 3% (n = 360,000) | AID 485364; also: nearly all actives have a fitted effect of over 60% in size
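Kinetic colorimetric format: TGR-catalysed, NADPH-driven DTNB reduction monitored via TNB absorbance. Enzyme dispensed at 20 nM; compound exposure 15 min at room temperature before reaction start.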
HCMV antiviral = inhibitors of human cytomegalovirus; activity change, negative = inhibition, % at 57.5 µM; AID 1259415; actives 4.5% (n = 410,000); HFF cells, HCMV-luciferase reporter, 72 h; active compounds read low; in the data active = activity change below about -60%; inconclusive = no clear call, values can overlap the other calls; inactive = above about -39%
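Luciferase read-out from HCMV-luciferase-infected HFFs (MOI 1 PFU/cell) 72 h post infection at 37C; compounds added after 16 h cell attachment; activity normalized between buffer-only basal and Salinomycin (10uM) inhibitor controls.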
VACV Venus inh = vaccinia inhibition (Venus reporter); actives 0.46% (n = 330,000); Potency, µM (highest dose often 36.5 µM), usual class: inhibitors; Vaccinia virus Venus reporter expression, fluorescence; calls by dose curve; tested in A549 cells; also: nearly all actives have a fitted effect of over 30% in size
A number is an active result; 0 = inactive; ? = inconclusive; - = no result given; [ ] = another dose, or the depositor's remark. Unless noted, calls follow the shape of the dose curve; as a rule, active = well fitted curve in the direction sought with a large enough effect; inconclusive = small, poorly fitted or top-dose-only effect, or another doubt; inactive = no such curve, though single readings can be large; an effect the other way counts as inactive or inconclusive.

SMILES | Vaccinia mCherry | HCV inh | FMDV inh | Sm TGR inh | HCMV antiviral | VACV Venus inh
CS(=O)(=O)n1nc(OC(=O)c2cccc3ccccc23)cc1N | 0 | 0 | ? | 0 | 0 | 0
CCC(C)(C(=O)NC1CCCCC1)N(CC1CCCO1)C(=O)CNC(=O)c1ccccc1 (stereo unspecified) | 0 | 0 | 0 | 0 | 0 | 0
N#CC1=C(N)Oc2cc(N)ccc2C1c1cccnc1 (stereo unspecified) | 0 | 0 | 0 | 0 | 0 | 0
Clc1ccc(-c2n[nH]c3c2CCCC3)cc1 | 0 | 10µM | 0 | 0 | -72.2 | 0
O=C(NC1CC1)c1cccc(Nc2ccc(-c3ccc4c(c3)OCCO4)nn2)c1 | - | 10µM | ? | 0 | 0 | -
Cc1ccccc1C(OCC(O)CN1CCN(CCO)CC1)c1ccccc1 (stereo unspecified) | - | 0 | 0 | 0 | 0 | -
C=CCN(Cc1ccco1)S(=O)(=O)c1ccc(Cl)cc1 | 0 | 0 | 0 | 0 | 0 | 0
CCCCCCc1ccc(N2C[C@H](Cc3ccccc3)[C@@H](CC(=O)NCc3ccc(OC)cc3)C2=O)cc1 | ? | 2.8µM | 0 | 0 | 0 | ?
NC(=O)NCC(=O)N1CCC(C(O)(c2ccccc2)c2ccccc2)CC1 | 0 | 0 | 0 | 0 | 0 | 0
CCn1c2ccccc2c2cc(NC(=O)CSc3nnc(-c4cccc(Cl)c4)o3)ccc21 | 0 | 0 | 0 | 0 | 0 | 0
COC(=O)c1ccc2nc(-c3ccc(OC)c(OC)c3)c(Cc3ccc(OC)cc3C)n2c1 | 0 | - | 0 | - | 0 | 0
CN(C)CCC=C1c2ccccc2C=Cc2ccccc21 | 0 | 32µM | 0 | 25µM | 0 | 0
O=C1N=C(N2CCOCC2)S/C1=C/c1ccc(-c2ccc(F)cc2)o1 | 0 | ? | 0 | 0 | 0 | 0
CCOc1cc(CN2CCN(CCOCCO)CC2)ccc1OC | 0 | 0 | - | 0 | 0 | 0
O=C(c1cc(COc2ccc(F)cc2Cl)on1)N1CCCC(OCc2cccnc2)C1 (stereo unspecified) | 0 | ? | 0 | 0 | ? | 0
CN(c1ccccc1)c1nc(N2CCCC2)nc(-n2ccnc2)n1 | 0 | ? | ? | 0 | 0 | ?
C=CCOC(=O)c1[nH]c2c(c1C)C(=O)CC(c1ccco1)C2 (stereo unspecified) | ? | 0 | 0 | 44.7µM | - | 0
O=C(COC(=O)CNC(=O)c1ccccc1)Nc1ccc(Cl)cn1 | 0 | 0 | 0 | - | -61 | 0
CC1CCc2nc(NC(=O)c3ccco3)sc2C1 (stereo unspecified) | 0 | ? | 0 | 0 | -78 | ?
COC(=O)[C@]1(C)CCC[C@@]2(C)C3CC[C@@]4(C)C[C@]3(CCC21)CC(=O)N4 (stereo partly specified) | 0 | 0 | ? | 0 | 0 | 0
O=C(COC(=O)c1ccc([N+](=O)[O-])o1)Nc1nc2ccccc2s1 | 0 | 10µM | 0 | 28µM | 0 | 0
COCCNC(=O)c1ccc(C)c(NC(=O)C2=C(C)OCCS2)c1 | 0 | 0 | 0 | 0 | 0 | 0
CCOC(=O)C1=C(c2ccccc2)OC(N)=C(C#N)C1c1ccc(Br)s1 (stereo unspecified) | 0 | 0 | 0 | 40µM | 0 | 0
CCOC(=O)c1c(NC(=S)N2CCOCC2)sc2c1CCN(C(=O)OCC)C2 | ? | 0 | ? | 0 | -108.6 | 0
CC1(C)CC(=O)C=C(c2ccc(F)cc2OCc2ccccc2)C1 | 0 | 20µM | ? | 0 | 0 | 0
SMILES | Vaccinia mCherry | HCV inh | FMDV inh | Sm TGR inh | HCMV antiviral | VACV Venus inh
COc1ccc(C(CNc2ncnc3sccc23)N(C)C)cc1OC (stereo unspecified) | 0 | 0 | 0 | 0 | 0 | 0
O=C(NCC(c1ccco1)N1CCN(c2ccccc2F)CC1)C1CCCCC1 (stereo unspecified) | ? | ? | 0 | 0 | 0 | 0
CCOc1ccc(S(=O)(=O)N2CCOCC2)cc1NC(=O)CSCc1ccc(C)cc1 | - | ? | 0 | 0 | 0 | -
Cc1ccc(C)c(OCC(=O)N/N=C/c2c(C)nn(-c3ccccc3)c2Cl)c1C | 0 | ? | 0 | 0 | -67.8 | 0
COC(=O)c1ccc(COc2ccccc2/C=C(\C#N)C(=O)Nc2c(C)cccc2C)cc1 | 0 | ? | 11.2µM | 0 | 0 | 0
Cn1cc(P(=O)(N2CCOCC2)N2CCOCC2)cc1P(=S)(N1CCOCC1)N1CCOCC1 | 0 | 0 | 0 | 0 | 0 | 0
O=C(CN1CCc2cc3c(cc2C1)OCCCO3)Nc1c(F)cccc1F | - | 0 | 0 | 0 | 0 | -
Cc1ccc(OCCn2c(C3CC(=O)N(Cc4ccc(F)cc4)C3)nc3ccccc32)c(C)c1 (stereo unspecified) | 0 | - | 0 | 0 | -92 | ?
O=C(CC(c1ccccc1O)N1CCCCC1)N1CCCCC1 (stereo unspecified) | - | 0 | 0 | 0 | 0 | -
Cc1cc(Br)ccc1NC(=O)C(Cc1ccccc1)NS(=O)(=O)c1ccc(Br)s1 (stereo unspecified) | 0 | - | 0 | 0 | -103.8 | 0
Nc1nc(Sc2c([N+](=O)[O-])cc(C(F)(F)F)cc2[N+](=O)[O-])n[nH]1 | 0 | 0 | 0 | 7.9µM | 0 | 0
Cn1nnnc1Sc1ncnc2scc(-c3cccc(S(C)(=O)=O)c3)c12 | - | - | 0 | ? | 0 | -
CC(Sc1nnc(C2CC2)n1-c1ccccc1)C(=O)N1CCCC1 (stereo unspecified) | 0 | 0 | 0 | 32µM | 0 | 0
COc1ccc(C2=NN(C(N)=S)C(c3ccco3)C2)cc1 (stereo unspecified) | - | 0 | 0 | 8.91µM | 0 | -
Cc1nnc(SCC(=O)NCc2ccc3c(c2)OCO3)n1C | 0 | 0 | 0 | 0 | 0 | 0
CCOC(=O)C1=CCN(S(=O)(=O)c2cccc(Cl)c2)C1c1ccccc1 (stereo unspecified) | 0 | - | 0 | - | 0 | 0
O=C1CCCC(=O)C1CS(=O)(=O)c1ccccc1 | 0 | 0 | 0 | 2.2µM | 0 | 0
Cc1cc(C)c(C(=O)N2CCCC(N3CCN(c4ccc(F)cc4)CC3)C2)o1 (stereo unspecified) | 0 | ? | ? | 0 | -69.0 | 0
CCOc1ccc(C(Nc2ccc(C)cc2)P2(=O)OCC(C)(C)CO2)cc1 (stereo unspecified) | - | 0 | 0 | 0 | 0 | 0
OC(c1ccc(F)c(F)c1)c1nc(-c2cccc(C(F)(F)F)c2)cs1 (stereo unspecified) | 0 | - | 0 | - | 0 | 0
O=C(/C=C/c1ccc(Cl)cc1)NC(=S)Nc1ccc(CN2CCOCC2)cc1 | 0 | 0 | 0 | 0 | 0 | 0
O=C(O)c1ccccc1C(=O)N1CCN(c2cccc(Cl)c2)CC1 | 0 | 0 | 0 | ? | 0 | 0
Cc1nnc(SCC(=O)NCc2cccc(F)c2)c2nn(-c3ccccc3)c(C)c12 | 0 | - | ? | 0 | -61 | 0
N#Cc1c(NC(=O)Cn2cnc3ccccc3c2=O)oc(-c2ccccc2)c1-c1ccccc1 | - | 0 | 0 | 0 | 0 | 0
Cc1onc(-c2ccccc2Cl)c1C(=O)Nc1ccccc1 | - | 0 | ? | 0 | 0 | 0
SMILES | Vaccinia mCherry | HCV inh | FMDV inh | Sm TGR inh | HCMV antiviral | VACV Venus inh
O=C(CSC1CS(=O)(=O)c2cc([N+](=O)[O-])ccc21)NNC(=O)c1ccc(Cl)cc1 (stereo unspecified) | 0 | 0 | 0 | 16µM | 0 | 0
O=C(NC1CC1)c1sc2ccccc2c1Cl | 0 | 0 | 0 | 0 | 0 | 0
COc1ccc(-c2nnc(NC(=O)c3ccc(S(=O)(=O)N4CCCc5ccccc54)cc3)o2)cc1 | 0 | 10µM | 0 | 0 | - | 0
Cc1c(C(=O)Nc2ccccc2)c2ccc(C(F)(F)F)cc2n1O | 0[7.34 µM] | ? | ? | - | -95 | 0[7.34 µM]
COc1ccc2cc(C3CC(c4ccco4)=NN3S(=O)(=O)c3ccccc3)c(Cl)nc2c1 (stereo unspecified) | 0 | ? | 0 | 0 | 0 | 0
Cc1[nH]c2ccccc2c1C(=O)CSc1nc2cc(S(=O)(=O)N3CCCCC3)ccc2o1 | - | 7.1µM | 0 | 0 | 0 | -
Nc1nnnn1CC(=O)N/N=C/c1cc([N+](=O)[O-])ccc1O | 0 | 0 | 0 | 0 | 0 | 0

Screening results as filed in PubChem BioAssay.
